ugtP null kill = growth inhibition of ugtP-null S. aureus, primary screen, RN4220 ugtP deletion, OD600; 16 h; 0.54% of 330,000 active; growth inhibition, % (concentration not given with the values); in the data active = growth inhibition above about 68%;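 note: plate controls were untreated wells for no effect and antibiotic for full effect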
PfHsp40 rescue = rescue of yeast from PfHsp40 toxicity, primary screen, S. cerevisiae, ATP luminescence; S. cerevisiae expressing PfHsp40, growth rescue; growth rescue, % at 12.5 µM; 0.68% of 340,000 active; AID 504582, 2011; in the data active = growth rescue above about 28%, passing the limit was not always enough; inconclusive = no clear call, values can overlap the other calls;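 note: yeast W303a lacking pdr1 and pdr3 grown in galactose medium; growth measured after three days at 30 °C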
PrPC TRFRET = inhibitors of human cell surface prion protein PrPC, primary screen, cell-based, TR-FRET; Major prion protein (Homo sapiens), P04156; TR-FRET read-out; inhibition, % at 13.8 µM; 0.43% of 370,000 active; AID 720596, 2013; in the data active = inhibition above about 24%; note: 0% = median of the test wells and 100% = reference compound wells
DUSP3 inh = VHR1 phosphatase inhibitors, primary screen, biochemical, absorbance, uHTS | Dual specificity protein phosphatase 3 (Homo sapiens), P51452 | recombinant VHR phosphatase, pNPP absorbance | inhibition, % at 13.3 µM | 0.52% of 290,000 active | AID 1654, 2009; in the data active = inhibition above about 50%
Target sequence (P51452 whole entry, looked up): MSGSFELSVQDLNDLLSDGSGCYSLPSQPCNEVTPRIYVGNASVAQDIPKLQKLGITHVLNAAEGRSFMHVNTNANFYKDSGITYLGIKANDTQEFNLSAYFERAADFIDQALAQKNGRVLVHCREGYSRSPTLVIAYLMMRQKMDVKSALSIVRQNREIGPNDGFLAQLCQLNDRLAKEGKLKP
RN4220 kill = growth inhibition of S. aureus RN4220, primary screen, OD600; 16 h; inhibition, % (no concentration beside the values); 0.33% of 330,000 active; AID 1259311, 2017; in the data active = inhibition above about 85%;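 note: plate controls were untreated cells for no effect and reference antibiotic for full effect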
Active calls of the source: *; ? = inconclusive; . = not tested or not shown; ! = not active in a repeat. The list is not random: actives were taken first. Their share in the collection is about 1.8%.

SMILES	ugtP null kill	PfHsp40 rescue	PrPC TRFRET	DUSP3 inh	RN4220 kill
COc1ccc(C=NNC(=O)c2ccn[nH]2)cc1Cn1nc(C)c([N+](=O)[O-])c1C	1	.	.	.	2
CN(C)N=Cc1cc([N+](=O)[O-])ccc1O	55	.	.	.	71
COc1ccc(C(=O)c2c(C(F)(F)F)oc3c2C(=O)c2ccccc2C3=O)cc1	33	0	.	-10	94*
CCCCOC(=O)C[N+](C)(C)CCOC1CC2CCC1(C)C2(C)C (centres undefined)	89*	-1	10	4	-6
COC(=O)C(Cc1ccccc1)N(Cc1ccccc1)S(=O)(=O)N(Cc1ccccc1)C(Cc1ccccc1)C(=O)OC (centres undefined)	-6	.	.	.	0
O=C(NN=C/C=C/c1ccc([N+](=O)[O-])cc1)C1COc2ccccc2O1 (centres undefined)	-3	.	.	.	1
CCC1CCCCN1CCCNC(=O)CCC(=O)N1CC(C)Oc2ccccc21 (centres undefined)	1	-1	-4	53*	3
CC(C)CC(NC(=O)c1[nH]cnc1C(=O)Nc1ccc(CNC(=O)OC(C)(C)C)cc1)C(=O)OCc1ccccc1 (centres undefined)	4	.	.	.	3
CCC(CC)C(=O)Oc1c(Sc2ccccc2[N+](=O)[O-])c(C)nn1C(C)(C)C	96*	1	-8	-32	-7
Cc1nc(=S)c2ccccc2[nH]1	2	1	-1	-5	7
COc1ccc(-c2coc3cc4oc(=O)c(CC(=O)O)c(C)c4cc23)cc1	3	-2	-4	2	-1
CC(C)(C)c1nnc(N/N=C/c2ccccc2O)n(N)c1=O	.	71*	-1	13	.
COc1ccccc1OS(=O)(=O)c1ccc(NC(C)=O)cc1	-3	-1	1	1	8
CSc1ccccc1OCc1cc(C(=O)NC2CCOC2)no1 (centres undefined)	0	1	2	-31	4
COc1ccc(-c2coc3c(C)c4oc(=O)c(CC(=O)O)c(C)c4cc23)cc1	100*	0	2	-29	93*
O=C1c2ccccc2CCCC12N=NCC2c1cccc2ccccc12 (centres undefined)	5	109*	4	21	-15
NC(=O)c1snnc1-c1ccccc1	-2	-2	4	18	2
CC1CN(C(C)CO)C(=O)c2cccc(NS(=O)(=O)c3ccc(F)cc3)c2OC1CN(C)C(=O)Nc1ccc2c(c1)OCO2 (centres undefined)	-5	.	.	.	-2
O=c1[nH][nH]c2c([N+](=O)[O-])ccc(F)c12	.	.	-16	.	.
[O-][N+](=Cc1ccccc1)c1ccc(Br)cc1	8	.	.	.	-4
CCCCNC(=S)Nc1ccc([N+](=O)[O-])cc1	-31	-2	4	4	6
CC(NC(=O)CCC(=O)c1cccs1)c1ccccc1 (centres undefined)	0	0	-3	.	-1
O=C1CCC(O)CCN1C(CSc1ccccc1)Cc1ccccc1 (centres undefined)	-1	.	.	.	6
O=Cc1coc2ccc3ccccc3c2c1=O	19	1	13	56*	4
Cc1ccc(C(O)(C(=O)NNc2ccc3ccccc3n2)c2ccc(C)cc2)cc1	5	75*!	10	18	-1
SMILES	ugtP null kill	PfHsp40 rescue	PrPC TRFRET	DUSP3 inh	RN4220 kill
Cc1cccn2c(=O)c(C=C(C#N)C(=O)NC3CCS(=O)(=O)C3)c(N3CCC(C)CC3)nc12 (centres undefined)	-15	.	.	.	6
CCn1nccc1C(=O)Nc1ccc(Cl)cn1	7	2	1	35	5
O=C(Nc1nc(-c2ccc(Cl)s2)cs1)c1cccs1	99*	?	-3	27	54
CCCNC1C(=O)N2C(C(=O)OCCC)=C(C)CSC12 (centres undefined)	-1	.	.	.	2
Cc1ccccc1N(CC(=O)NCc1ccccc1)C(=O)CCC(=O)Nc1nccs1	4	2	-1	51*	0
COC(=O)c1cc(=O)n(-c2ccc(C(F)(F)F)cc2)[nH]1	14	190*	-3	-1	28
CCc1c(C(=O)NN=Cc2cn[nH]c2-c2ccc(F)cc2)csc1C	0	.	.	.	-1
O=C(CSc1ccc(-c2ccccn2)nn1)NCc1ccc(Cl)cc1	4	331*	-1	38	3
Clc1ccc2c(c1)Nc1ccccc1CC2	89*	4	-3	.	6
C=CCC(CC(=O)N(CCO)Cc1ccccc1)C(=O)NC(C)COC(=O)C(CC=C)Cc1ccc(F)cc1 (centres undefined)	3	.	.	.	7
COC(=O)OCC12CCC(O1)C1(C)C(=O)OCC21 (centres undefined)	2	0	0	-5	2
Cc1[nH]n(C2=NCCS2)c(=O)c1N=Nc1cccc(C(F)(F)F)c1	99*	?	0	12	99*
Clc1ccc2c(NN=Cc3ccc(Br)cc3)ccnc2c1	101*	.	.	.	101*
Cc1ccc(-n2ncc(Br)c(Br)c2=O)cc1	-2	4	.	2	-2
Cc1cccc(NC(=O)CCC2CCN(C(=O)c3ccc(C)s3)CC2)c1	-5	-1	3	60*	-1
CNC(=O)Oc1ccc(N(C)C)cc1C(C)C	.	0	-2	35	.
C=CCC[C@H](Cc1ccc(F)cc1)C(=O)OC[C@@H](Cc1c[nH]c2ccccc12)NC(=O)[C@@H](CC=C)CC(=O)NCCO	.	57*	1	.	.
CCCCN(CCCC)c1ncnc2nc[nH]c12	0	138*	-14	-8	3
CCn1nccc1C(=O)Nc1cc(Cl)cc(Cl)c1	44	63*	-2	-1	5
CCOC(=O)C(NCc1ccc2c(c1)OCO2)(NC(=O)c1ccccc1)C(F)(F)F (centres undefined)	-3	45*	0	33	2
COC(=O)[C@@]1(Cc2ccc(F)cc2)C2c3cc(C(=O)N(C)C)n(CCc4ccc(OC)c(Br)c4)c3CC2CN1C(=O)c1ccccc1 (some centres undefined)	-39	.	.	.	2
O=C(Nc1nc(-c2ccccc2)cs1)c1cccs1	20	10	2	12	29
Cc1ccc(C(=O)N2CCN(c3ccccc3Cl)CC2)cc1[N+](=O)[O-]	9	111*	5	20	3
COc1ccc(C(=O)c2coc(-c3ccccc3C(=O)O)c2C(=O)O)cc1	-1	0	3	2	3
O=C(COc1ccccc1)Nc1ccncc1	9	44*	3	20	7

High-throughput results from PubChem.
